TEAD-YAP block = TEAD-YAP interaction inhibition | HEK-TIYL cells, TEAD-Gal4/YAP UAS-luciferase luminescence | inhibition, % at 9.12 µM | actives 1.4% (n = 640,000) | AID 1259422; in the data active = inhibition above about 32%;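 note: 0% = median of test compound wells and 100% = reference inhibitor wells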
MITF primary = inhibitors of human MITF | O75030 | AlphaScreen MITF homodimerization, bead proximity signal | actives 0.91% (n = 650,000) | inhibition, % at 2.6 µM; in the data active = inhibition above about 50%;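 note: 0% = vehicle wells with protein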
FBW7 act = activators of human E3 ligase FBW7 | Q969H0 | AlphaScreen FBW7–phospho-cyclin E peptide binding, activator screen | normalized activity (activation), % at 26.1 µM | actives 0.13% (n = 650,000) | AID 1259310; in the data active = normalized activity above about 1.9%;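 note: purified mutant Fbw7 with reduced substrate affinity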
Target sequence (Q969H0 whole entry, looked up): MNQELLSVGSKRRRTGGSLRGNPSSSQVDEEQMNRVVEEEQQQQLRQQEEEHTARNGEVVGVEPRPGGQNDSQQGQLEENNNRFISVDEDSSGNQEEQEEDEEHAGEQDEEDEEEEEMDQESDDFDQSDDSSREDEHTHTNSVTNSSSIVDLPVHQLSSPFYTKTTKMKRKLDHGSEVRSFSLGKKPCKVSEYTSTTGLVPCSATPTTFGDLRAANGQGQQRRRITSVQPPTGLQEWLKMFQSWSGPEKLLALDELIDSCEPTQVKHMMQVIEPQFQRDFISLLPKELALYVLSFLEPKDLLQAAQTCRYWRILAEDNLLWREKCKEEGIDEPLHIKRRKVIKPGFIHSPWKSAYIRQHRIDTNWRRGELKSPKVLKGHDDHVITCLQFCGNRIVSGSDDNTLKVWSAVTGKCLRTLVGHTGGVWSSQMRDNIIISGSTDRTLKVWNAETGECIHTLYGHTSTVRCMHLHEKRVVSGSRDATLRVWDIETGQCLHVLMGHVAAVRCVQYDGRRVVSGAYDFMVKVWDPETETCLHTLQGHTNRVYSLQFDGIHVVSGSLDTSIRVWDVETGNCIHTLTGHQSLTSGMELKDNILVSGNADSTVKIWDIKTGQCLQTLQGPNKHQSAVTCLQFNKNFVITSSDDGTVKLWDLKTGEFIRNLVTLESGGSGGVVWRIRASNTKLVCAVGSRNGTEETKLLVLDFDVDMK
GPR151 activ = activates the human receptor GPR151 | PathHunter beta-arrestin GPR151 cells, luminescence | AID 1508602 | actives 1% (n = 650,000) | activation, % at 11.2 µM; in the data active = activation above about 4.9%;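 note: 0% = median of compound wells and 100% = cells with positive control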
Numbers without * were called inactive; ! = not active in a repeat. Sampled rows, rich in hits. Any-hit rate of the full collection: about 3.4%.

SMILES	TEAD-YAP block	MITF primary	FBW7 act	GPR151 activ
O=C(OCC(=O)N1CCN(C(=O)c2ccco2)CC1)c1cc(O)c(O)c(O)c1	-8.1	80.9*	0.1	-1.5
COc1ccc(-n2nc([N+](=O)[O-])c(=Nc3ccccc3)n2O)cc1	54.2*	10.6	-0.1	-0.4
COCCOC(=O)C1=C(C)NC2=C(C(=O)CC(c3ccc(OC)c(OC)c3)C2)C1c1cccc(C)c1 (stereo not given)	43.2*	4.4	0.0	1.2
Cc1ccc(-c2noc(CCCCCN)n2)cc1	72.0*	1.4	0.1	0.6
O=C(NC1CCCCCC1)c1ccc(N2CCCC2=O)cc1	-22.0	6.9	-0.4	-3.1
CN(C)CCCN(C(=O)c1ccc(Br)s1)c1nc2c(F)cc(F)cc2s1	-9.0	-6.0	3.2*	2.6
CCC(C)(C)C(=O)Nc1ccc(S(=O)(=O)N2CCC(C)CC2)cc1	11.2	14.9	2.2*	-0.8
O=C1SCCC1NS(=O)(=O)c1ccc(Br)cc1 (stereo not given)	-6.0	-1.1	0.2	-0.8
CCOc1ccc(/C=C(/C#N)C(=O)Nc2ccc(O)cc2)cc1OC	-3.3	-4.8	0.1	-0.4
O=C(Nc1ccc2c(c1)CN(C(=O)Cn1cncn1)CC2)c1ccccc1Cl	46.6*	4.5	-0.2	-0.5
COc1cc(/C=C2/C(=O)ON=C2c2ccccc2)cc(OC)c1OC	1.9	56.4*	-0.1	-0.7
Cc1nc2ccccc2c(=O)n1NCc1ccccc1F	-35.9	3.4	0.1	-1.2
CC(C)(C)NC(=O)CSc1nc(-c2ccccc2)cs1	61.8*	-19.1	0.3	1.7
NCc1nc2ccncc2[nH]1	10.2	-13.6	0.1	-1.7
O=S(=O)(NCc1cccs1)c1ccc(Cc2ccc(S(=O)(=O)NCc3cccs3)cc2)cc1	33.6*	7.1	0.1	1.0
O=C(Nc1ccc(N2CCCCC2)c(C(=O)O)c1)c1ccco1	-6.1	3.8	-0.1	-0.5
Cc1cccc2cc3c(nc12)OCC(=O)N(Cc1ccco1)C3	-5.1	-1.1	0.6	-0.9
CCOC(=O)Nc1ccc(Cc2ccc(NC(=O)OCC)cc2)cc1	33.2*	-4.0	-0.1	1.3
Cc1nnc(SCC(=O)N2CCC(c3noc4ccc(F)cc34)CC2)s1	36.6*	-1.9	-0.2	0.8
C=CCN1C(=O)/C(=C/c2ccc(OC(C)=O)c(OCC)c2[N+](=O)[O-])SC1=S	37.0*	20.6	-0.5	0.2
CC(C)[C@@H](CO)Nc1ccc2ncc(-c3cccc(N)c3)n2n1	16.6	-10.7	-0.6	-0.4
CC(C)n1cnc2c(NCc3nc4ccccc4[nH]3)nc(-c3ccc(C(=O)NC4CC4)cc3)nc21	77.7*	18.5	0.2	-1.5
O=C(Cn1nnc(-c2ccc3c(c2)OCO3)n1)Nc1ccc2c(c1)OCO2	7.2	-1.4	0.0	1.0
C/C(=N/NC(=O)c1n[nH]c2c1CCC2)c1cccc(O)c1	39.8*	-1.0	0.0	1.3
O=C(N/N=C/c1cc([N+](=O)[O-])ccc1Cl)c1cccnc1	-5.8	-2.9	-0.1	0.4
SMILES	TEAD-YAP block	MITF primary	FBW7 act	GPR151 activ
CCc1cc(NCc2cccs2)n2nc3nc(C)cc(C)c3c2n1	-2.9	-8.2	-0.2	-0.1
O=C1CCCC2=C1C(c1ccc(O)cc1)Nc1ccc(C(=O)c3ccccc3)cc1N2 (stereo not given)	33.9*	4.0	-0.1	0.3
CC(=O)Nc1ccc(/C=c2\sc3nc4ccccc4n3c2=O)cc1	57.0*	11.2	-0.1	-0.2
COC(=O)c1cn[nH]c1NC(=S)Nc1ccc(Br)cc1	38.6*	-4.2	-0.1	-0.4
CC(=O)Nc1ccc2oc(-c3cccc(C)c3)nc2c1	62.4*	-11.5	-0.1	-8.1
CCN1CCN(C(=O)C2CCN(Cc3cc(Br)c(O)c(OC)c3)CC2)CC1	2.0	44.9	0.5	-0.8
CC(=O)NC(c1ccc(N(C)C)cc1)c1ccc2cccnc2c1O (stereo not given)	81.8*	58.6*	-2.0	-0.6
CC(C)(C)c1ccc(-c2nc(-c3nonc3N)no2)cc1	51.5*	-2.1	0.1	-0.1
COCCNC(=O)C(OC(=O)c1cc2occc2n1C)c1ccccc1F (stereo not given)	2.6	6.3	0.3	-0.6
COc1ccc(/C=C2/C(=O)c3cccc([N+](=O)[O-])c3C2=O)cc1	9.4	3.2	-0.1	0.7
COc1ccc(-c2nc(CSCC(=O)NCC(OC)OC)c(C)o2)cc1	6.1	18.3	0.0	0.6
CN(CCO)C1CCc2c(sc3ncn(CC4CCCCC4)c(=O)c23)C1 (stereo not given)	49.2*	-6.7	-0.1	0.4
O=C(Nc1ncc([N+](=O)[O-])s1)c1ccc(Br)cc1F	84.8*	-4.8	0.1	-12.3
CCCCCCOC(=O)C1=C(C)NC(=O)NC1c1cccc(OCC)c1 (stereo not given)	-6.7	1.2	-0.2	4.2
O=[N+]([O-])c1ccc(/C=C/c2nc3ccccc3[nH]2)cc1	74.1*	-2.5	-0.2	-8.3
COc1ccc(Cc2noc(-c3ccc([N+](=O)[O-])cc3)n2)cc1	10.9	10.9	0.0	-0.1
CC(C(=O)N(C)c1ccccc1)N1C(=O)NC(C)(c2ccccc2)C1=O (stereo not given)	-3.3	-0.4	0.2	-1.0
O=C(Nc1ccc(CN2CCOCC2)cc1)c1ccc(OCc2ccccc2)cc1	13.5	2.5	-0.3	-0.4
CCN1/C(=C/c2cccc[n+]2C)Sc2ccc(C)cc21	51.9*	4.1	-0.8	1.1
CC1=C(C(=O)OC(C)C)C(c2ccncc2)C2=C(CC(c3ccccc3)CC2=O)N1 (stereo not given)	9.4	8.0	2.1*!	0.2
COc1ccc(/C=C/C(=O)c2ccc(S(=O)(=O)NCc3cccnc3)cc2)cc1	35.0*	19.0	-0.1	0.0
CC(=O)Nc1ccc(Nc2nc(NCCN3CCOCC3)nc3c2ncn3-c2ccsc2)cc1	51.4*	-5.2	-0.3	-0.3
Cn1/c(=N/N=C(\CCC(=O)O)c2cccs2)sc2ccccc21	-6.9	5.0	-0.1	-3.0
CC(=O)/C(N=Nc1c(Cl)cc(Cl)cc1Cl)=C(\C)O	2.1	-7.1	0.1	0.3
COc1cccc2cc(C(=O)NCc3cccc(Cl)c3)c(=Nc3ccc(C(=O)O)cc3)oc12	34.6*	-1.5	0.0	0.8
SMILES	TEAD-YAP block	MITF primary	FBW7 act	GPR151 activ
Oc1ccc(C2CC(c3c(O)ccc4ccccc34)=NN2)cc1 (stereo not given)	88.4*	-1.2	0.0	-10.3
CCN1CCN(C(=O)CCCCCn2c(=S)[nH]c3ccccc3c2=O)CC1	-2.5	6.4	0.8	-0.1
c1ccc(Nc2nc(Nc3ccccc3)nc(Oc3ccccc3)n2)cc1	7.3	11.9	0.2	0.0
O=C(c1ccc(-n2cccc2)cc1)N1CCC(c2nnc(-c3ccco3)o2)CC1	-4.2	15.2	2.2*	-0.6
O=C(Nc1ccncc1)c1ccc(C(=O)c2ccccc2)cc1	55.3*	-10.0	-0.1	-3.3
CC1(C)CCN2CCC(C)(C)c3c(O)ccc1c32	38.0*	22.8	0.2	0.0
COc1cc(CNc2ccc3c(c2)ncn3C)cc(OC)c1OC	63.0*	-5.9	-0.1	-0.7
